Source: PMC5700166
Numbering of substitutions follows the chain as printed.

Assays:
Experiment in all cases: protein-binding microarray (PBM); PBM: ~300 nM protein, 6 mM HEPES pH 7.8, 80 mM KCl, 0.5 mM EDTA, 0.5 mM EGTA, 6% glycerol, 35 ng/ul poly-dIdC, 1% milk, 1 h, room temperature; Ap Aiptasia and Nv Nematostella (sea anemones) / Co Capsaspora / Aq Amphimedon (sponge) / Dm Drosophila / Hu human; RHD is the Rel homology domain; high values mean tight binding
Conditions in all cases: dsDNA, one strand shown
GST-Ap-NF-kB RHD = target: T1, GST-Ap-NF-kB RHD (Exaiptasia pallida (Aiptasia), UniProt A0A913YAJ5 2-422)
T1 sequence: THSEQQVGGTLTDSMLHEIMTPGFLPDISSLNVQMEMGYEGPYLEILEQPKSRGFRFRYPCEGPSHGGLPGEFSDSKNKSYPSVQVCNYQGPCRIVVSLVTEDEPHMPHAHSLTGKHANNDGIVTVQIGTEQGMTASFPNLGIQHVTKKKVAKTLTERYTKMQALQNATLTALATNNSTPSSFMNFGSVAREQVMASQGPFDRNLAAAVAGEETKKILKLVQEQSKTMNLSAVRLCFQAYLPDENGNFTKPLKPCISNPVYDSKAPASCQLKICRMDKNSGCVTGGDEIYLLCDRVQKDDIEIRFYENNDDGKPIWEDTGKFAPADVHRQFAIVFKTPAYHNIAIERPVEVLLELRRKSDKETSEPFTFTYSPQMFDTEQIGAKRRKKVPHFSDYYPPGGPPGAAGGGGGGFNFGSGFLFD

[1] = target: T2, GST-Nv-NF-kB (Cys allele) (Nematostella vectensis, UniProt E5G601 2-411)
T2 sequence: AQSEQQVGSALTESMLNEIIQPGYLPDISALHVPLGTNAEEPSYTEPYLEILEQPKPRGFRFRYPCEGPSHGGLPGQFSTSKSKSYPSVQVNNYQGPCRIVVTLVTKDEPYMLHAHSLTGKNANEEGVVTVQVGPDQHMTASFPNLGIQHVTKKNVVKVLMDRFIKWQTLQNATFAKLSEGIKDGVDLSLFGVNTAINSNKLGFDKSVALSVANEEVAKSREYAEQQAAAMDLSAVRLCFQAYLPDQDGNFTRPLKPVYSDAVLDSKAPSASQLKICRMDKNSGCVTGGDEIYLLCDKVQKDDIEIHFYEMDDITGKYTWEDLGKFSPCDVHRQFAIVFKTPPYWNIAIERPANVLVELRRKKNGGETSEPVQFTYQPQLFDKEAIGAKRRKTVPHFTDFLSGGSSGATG

[2] = target: T3, GST-Nv-NF-kB (Ser allele) (Nematostella vectensis, UniProt A7UNT2 2-411)
T3 sequence: T2 sequence with Q21R, C66S, S207N, E215Q, V217A, E225K, A268E, D399E

GST-Co-NF-kB = target: T4, GST-Co-NF-kB (Capsaspora owczarzaki, UniProt F1ARL5 200-546)
T4 sequence: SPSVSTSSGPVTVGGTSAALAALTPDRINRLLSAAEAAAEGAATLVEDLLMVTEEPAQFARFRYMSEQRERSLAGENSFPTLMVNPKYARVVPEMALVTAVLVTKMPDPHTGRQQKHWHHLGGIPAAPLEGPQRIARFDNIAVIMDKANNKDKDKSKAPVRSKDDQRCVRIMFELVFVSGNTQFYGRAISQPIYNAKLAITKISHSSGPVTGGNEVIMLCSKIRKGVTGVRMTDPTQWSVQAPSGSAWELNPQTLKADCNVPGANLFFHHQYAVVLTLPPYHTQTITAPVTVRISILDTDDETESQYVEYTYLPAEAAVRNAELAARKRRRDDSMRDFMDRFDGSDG

GST-Dm-Relish = target: T5, GST-Dm-Relish (Drosophila melanogaster, UniProt Q94527 99-473)
T5 sequence: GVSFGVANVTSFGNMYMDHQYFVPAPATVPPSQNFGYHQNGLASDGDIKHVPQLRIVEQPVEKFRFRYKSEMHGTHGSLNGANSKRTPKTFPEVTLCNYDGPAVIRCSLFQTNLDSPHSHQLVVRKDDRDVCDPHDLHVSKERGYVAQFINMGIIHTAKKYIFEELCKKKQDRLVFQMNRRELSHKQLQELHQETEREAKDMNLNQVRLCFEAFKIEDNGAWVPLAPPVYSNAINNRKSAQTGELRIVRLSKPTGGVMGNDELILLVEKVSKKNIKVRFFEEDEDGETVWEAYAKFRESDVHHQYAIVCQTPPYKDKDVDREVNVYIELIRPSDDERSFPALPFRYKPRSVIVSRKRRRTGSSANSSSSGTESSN

GST-Aq-NF-kB = target: T6, GST-Aq-NF-kB (Amphimedon queenslandica, UniProt A9Y5G7 2-389)
T6 sequence: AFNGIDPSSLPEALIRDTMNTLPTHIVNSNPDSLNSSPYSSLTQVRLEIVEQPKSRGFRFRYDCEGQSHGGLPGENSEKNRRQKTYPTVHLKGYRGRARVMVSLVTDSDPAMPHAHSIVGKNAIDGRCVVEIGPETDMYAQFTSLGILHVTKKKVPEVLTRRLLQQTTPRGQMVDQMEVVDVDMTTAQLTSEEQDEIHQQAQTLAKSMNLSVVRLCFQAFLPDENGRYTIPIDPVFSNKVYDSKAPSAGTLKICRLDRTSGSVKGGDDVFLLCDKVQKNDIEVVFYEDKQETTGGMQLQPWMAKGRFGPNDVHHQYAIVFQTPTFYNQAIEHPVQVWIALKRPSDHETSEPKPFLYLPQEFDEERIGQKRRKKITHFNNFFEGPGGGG

GST-Hu-p50 = GST-Hu-p50 (Homo sapiens, UniProt P19838 7-356)
GST-Hu-p50, sequence (P19838 7-356): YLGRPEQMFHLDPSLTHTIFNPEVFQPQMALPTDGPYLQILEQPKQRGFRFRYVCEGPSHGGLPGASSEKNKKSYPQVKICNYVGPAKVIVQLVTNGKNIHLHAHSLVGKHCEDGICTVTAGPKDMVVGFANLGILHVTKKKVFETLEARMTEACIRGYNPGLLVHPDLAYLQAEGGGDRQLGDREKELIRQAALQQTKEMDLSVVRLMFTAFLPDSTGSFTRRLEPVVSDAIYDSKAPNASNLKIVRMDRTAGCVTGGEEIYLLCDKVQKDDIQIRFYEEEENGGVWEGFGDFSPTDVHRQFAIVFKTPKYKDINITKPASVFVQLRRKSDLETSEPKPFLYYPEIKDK

Row | Sequence | binding signal (GST-Ap-NF-kB RHD) [z-score] | binding signal [1] [z-score] | binding signal [2] [z-score] | binding signal (GST-Co-NF-kB) [z-score] | binding signal (GST-Dm-Relish) [z-score] | binding signal (GST-Aq-NF-kB) [z-score] | binding signal (GST-Hu-p50) [z-score]
1 | CCGATTAACATCAGGGGGATACATGATGTTAATCGGGTCTTGATTCGCTTGACGCTGCTG | 5.54 | 4.96 | 5.54 | 6.27 | 3.6 | 4.35 | 5.05
2 | CCGATTAACATCAGGGGACTTTATGATGTTAATCGGGTCTTGATTCGCTTGACGCTGCTG | 7.86 | 8.29 | 7.92 | 3.64 | 8.18 | 7.13 | 6.72
3 | CCGATTAACATCAATTTTCCCACTGATGTTAATCGGGTCTTGATTCGCTTGACGCTGCTG | 2.82 | 3.99 | 4.57 | 4.54 | 1.33 | 3.35 | 3.37
4 | CCGATTAACATCAGGGAAAGCCCTGATGTTAATCGGGTCTTGATTCGCTTGACGCTGCTG | 6.37 | 8.76 | 4.62 | 1.84 | 7.96 | 8.88 | 4.93
5 | CCGATTAACATCAGGGGATCACCTGATGTTAATCGGGTCTTGATTCGCTTGACGCTGCTG | 7.26 | 5.39 | 6.05 | 2.95 | 9.04 | 6.68 | 4.71
6 | CCGATTAACATCACCCCCGCCCCTGATGTTAATCGGGTCTTGATTCGCTTGACGCTGCTG | 4.47 | 3.37 | 3.72 | 6.71 | 4.74 | 4.27 | 3.7
7 | CCGATTAACATCAAAAGTCCCCCTGATGTTAATCGGGTCTTGATTCGCTTGACGCTGCTG | 8.58 | 8.14 | 8.36 | 7.93 | 9.15 | 7.54 | 6.72
8 | CCGATTAACATCACGGGAAAACCTGATGTTAATCGGGTCTTGATTCGCTTGACGCTGCTG | 4.2 | 4.49 | 5.49 | 5.1 | 4.62 | 5.78 | 3.46
9 | CCGATTAACATCAAGGGGGGTATTGATGTTAATCGGGTCTTGATTCGCTTGACGCTGCTG | 6 | 4.4 | 3.99 | 4.22 | 5.14 | 5.2 | 4.8
10 | CCGATTAACATCAAAATTCCCCATGATGTTAATCGGGTCTTGATTCGCTTGACGCTGCTG | 8.8 | 9.9 | 10.5 | 7.72 | 7.31 | 7.95 | 6.99
11 | CCGATTAACATCAAAATTTTCCCTGATGTTAATCGGGTCTTGATTCGCTTGACGCTGCTG | 5.5 | 8.54 | 10.1 | 6.32 | 5.19 | 7.04 | 5.99
12 | CCGATTAACATCACACTTTTCCCTGATGTTAATCGGGTCTTGATTCGCTTGACGCTGCTG | 3.17 | 4.45 | 6.11 | 4.46 | 1.59 | 3.57 | 2.84
13 | CCGATTAACATCAGGGGATTGCATGATGTTAATCGGGTCTTGATTCGCTTGACGCTGCTG | 5.77 | 5.89 | 6.93 | 2.38 | 4.62 | 4.23 | 5.31
14 | CCGATTAACATCACGGGAAATCCTGATGTTAATCGGGTCTTGATTCGCTTGACGCTGCTG | 5.03 | 6.03 | 5.29 | 4.57 | 6.3 | 6.18 | 3.91
15 | CCGATTAACATCAGAAATCCCCATGATGTTAATCGGGTCTTGATTCGCTTGACGCTGCTG | 8.63 | 9.17 | 9.84 | 4.52 | 8.03 | 6.3 | 6.99
16 | CCGATTAACATCAGGATTCTCCCTGATGTTAATCGGGTCTTGATTCGCTTGACGCTGCTG | 3.03 | 4.71 | 3.05 | 1.79 | 1.49 | 6.5 | 3.33
17 | CCGATTAACATCAGGGCATCCCCTGATGTTAATCGGGTCTTGATTCGCTTGACGCTGCTG | 7.7 | 8.03 | 5.95 | 2.46 | 9.13 | 8.18 | 5.52
18 | CCGATTAACATCAGGATTTCCCCTGATGTTAATCGGGTCTTGATTCGCTTGACGCTGCTG | 10 | 11.1 | 11.4 | 7.55 | 9.64 | 9.68 | 7.53
19 | CCGATTAACATCAGGGGATTACATGATGTTAATCGGGTCTTGATTCGCTTGACGCTGCTG | 6.52 | 6.73 | 8.01 | 3.12 | 8 | 5.64 | 5.79
20 | CCGATTAACATCACAGTTCCCCCTGATGTTAATCGGGTCTTGATTCGCTTGACGCTGCTG | 6.94 | 6.16 | 7.51 | 8.18 | 3.79 | 4.7 | 5.66
21 | CCGATTAACATCAAGGAATCCCCTGATGTTAATCGGGTCTTGATTCGCTTGACGCTGCTG | 9.79 | 9.72 | 10.4 | 3.63 | 10.1 | 7.6 | 7.1
22 | CCGATTAACATCAGAAACCCCCCTGATGTTAATCGGGTCTTGATTCGCTTGACGCTGCTG | 9.47 | 7.7 | 7.63 | 3.94 | 9.65 | 7.6 | 6.97
23 | CCGATTAACATCAAAATACTCCCTGATGTTAATCGGGTCTTGATTCGCTTGACGCTGCTG | 5.1 | 4.6 | 4.49 | 2.79 | 1.83 | 4.2 | 3.64
24 | CCGATTAACATCACAATTCCCCCTGATGTTAATCGGGTCTTGATTCGCTTGACGCTGCTG | 7.95 | 8.27 | 9.39 | 8.14 | 5.44 | 6.33 | 7
